The list is not random: actives were taken first. Their share in the collection is about 2.4%.
Cruzain Triton: inhibitors of Trypanosoma cruzi cruzain with detergent | P25779 | purified cruzain, Z-FR-AMC fluorescence, 0.01% Triton | Potency, µM, inactives show max response, negative = inhibition, actives largely listed as inhibitors | actives 0.43% (n = 200,000) | AID 1478;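 also: plate controls were neutral wells for no effect and buffer without enzyme for full effect; nearly all actives have a fitted effect of over 40% in size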
Target sequence (P25779 123-467 limits assumed): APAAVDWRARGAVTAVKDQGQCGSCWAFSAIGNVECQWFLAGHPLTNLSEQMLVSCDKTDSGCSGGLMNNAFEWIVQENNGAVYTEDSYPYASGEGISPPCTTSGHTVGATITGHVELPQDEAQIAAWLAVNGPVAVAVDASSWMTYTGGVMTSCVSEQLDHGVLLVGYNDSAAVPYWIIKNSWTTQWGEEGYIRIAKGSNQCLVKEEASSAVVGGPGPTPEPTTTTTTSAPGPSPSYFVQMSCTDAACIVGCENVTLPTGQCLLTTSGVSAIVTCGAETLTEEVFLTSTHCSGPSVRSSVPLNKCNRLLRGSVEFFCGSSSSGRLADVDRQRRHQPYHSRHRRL
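Cysteine protease activity tested under reducing, mildly acidic conditions (100 mM sodium acetate pH 5.5, 5 mM DTT) plus 0.01% Triton X-100. Cruzain 1.5 nM; substrate Z-FR-AMC 2 uM; 15 min compound preincubation at room temperature.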
Cruzain noTriton: blocks cruzain activity in detergent-free assay; actives 2.3% (n = 200,000); Potency, µM, for inactives: max response, negative = inhibition, actives largely listed as inhibitors; purified cruzain, Z-FR-AMC fluorescence, no detergent;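 also: plate controls were enzyme without inhibitor for no effect and buffer without enzyme for full effect; nearly all actives have a fitted effect of over 40% in size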
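Purified cruzain at 1.5 nM, pre-incubated 15 min with compound at room temperature in 100 mM sodium acetate pH 5.5, 5 mM DTT, 0.00005% Triton X-100. Reaction started with 2 uM Z-FR-AMC; AMC fluorescence increase over 60 s gives rate.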
Papain inh: blocks papain protease activity, flagging nonselective cruzain hits; shares compounds with Cruzain Triton; actives 41% (n = 410); purified papain, Z-FR-AMC fluorescence cleavage; AID 2161; Potency, µM, for inactives: max response, negative = inhibition, most hits filed as inhibitors;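 also: 0% = no-compound wells and -100% = no-enzyme wells; nearly all actives have a fitted effect of over 35% in size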
Target sequence (P00784 whole entry, looked up): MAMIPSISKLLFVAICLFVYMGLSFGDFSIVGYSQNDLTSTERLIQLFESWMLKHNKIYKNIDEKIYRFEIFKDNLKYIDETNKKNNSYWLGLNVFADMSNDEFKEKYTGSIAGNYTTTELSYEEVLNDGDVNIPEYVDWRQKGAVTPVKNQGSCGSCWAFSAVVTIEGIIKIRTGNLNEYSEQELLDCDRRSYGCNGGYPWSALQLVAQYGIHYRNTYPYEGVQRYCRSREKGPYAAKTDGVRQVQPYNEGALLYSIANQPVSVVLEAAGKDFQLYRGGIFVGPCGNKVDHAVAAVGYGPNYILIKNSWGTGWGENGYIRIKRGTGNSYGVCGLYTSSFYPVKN
An asterisk follows results filed as active; ? = inconclusive; . = no result given; ! = a repeat was not active. Calls follow the shape of the dose curve; as a rule, active = well fitted curve in the direction sought with a large enough effect; inconclusive = small, poorly fitted or top-dose-only effect, or another doubt; inactive = no such curve, though single readings can be large; an effect the other way counts as inactive or inconclusive. Potency is read from the fitted curve at half-maximal effect.

SMILES	Cruzain Triton	Cruzain noTriton	Papain inh
COC(=O)c1sc(N)c(C(=O)OC)c1COC(=O)[C@@H](NS(=O)(=O)c1cccc(Cl)c1)C(C)C	-7.6%	10.4%	.
Cc1c(C(=O)N2CCC3(CC2)OCCO3)sc2ncnc(N3CCN(c4ccccn4)CC3)c12	-6.6%	5.7%	.
Cc1cc(C)c(S(=O)(=O)Nc2ccc3c(c2)CCC3)c(C)c1	-8.2%	-8.3%	.
N#Cc1nc(Nc2cccc(F)c2)nc(NC2CCCC2)n1	.	.	0.316µM*
O=C(CSc1ncc2c(n1)-c1cc(Cl)ccc1N(Cc1ccccc1)S2(=O)=O)NCCc1ccccc1	3.2%	5.8%	.
CC1=C(C(=O)OC2CCCCCC2)C(c2c(Cl)cccc2Cl)CC(=O)N1 (configuration not stated)	-9.9%	-8.8%	.
Cc1cc2oc(=O)cc(CN3CCN(S(=O)(=O)/C=C/c4ccccc4)CC3)c2cc1C	-3.4%	?	.
Cc1ccc(S(=O)(=O)c2nc(-c3ccco3)oc2NCC2CCCO2)cc1 (configuration not stated)	11.2µM*	10µM*	-13.7%
O=C(c1ccc(OCCN2CCCCC2)cc1)c1c(-c2ccc(O)cc2)sc2cc(O)ccc12	-5.3%	-11.7%	-2.7%
O=C(Oc1ccccc1Cl)c1ccc(-n2cncn2)nc1	2.5%	0.1%	.
O=C(CNC(=O)C1CCCCC1)OCC(=O)c1ccc(F)cc1	.	.	15.8µM*
Cc1ccsc1/C=C1/SC(N2CC(C)OC(C)C2)=NC1=O (configuration not stated)	-13.2%	2.2%	.
COc1ccc(Nc2nc(C#N)nc(NC3CCCC3)n2)cc1	.	.	0.562µM*
COc1ccc(C(C)=O)cc1CSc1nc2ccccc2c(=O)n1-c1ccccc1C	-9.8%	?	.
O=c1c(Oc2ccccc2F)coc2cc(OCc3cnn(-c4ccccc4)c3)ccc12	-3.7%	-29.1%	.
Oc1csc(Cc2nc(-c3ccc4ccccc4c3)cs2)n1	-4.4%	?	.
COc1ccc(-c2cnnn2-c2ccc(NC(=O)/C=C/c3ccc(OC)c(OC)c3)cc2)cc1	3.55µM*	12.6µM*	-14.4%
Cn1nc(-c2ccccc2)nc2c(=O)n(C)c(=O)nc1-2	.	.	-4.5%
CCN1C(=O)/C(=C\c2cccn2-c2ccc([N+](=O)[O-])cc2)N(CC)C1=S	-3.3%	-28.0%	.
CCn1nc(-c2ccc(C)cc2)nc2c(=O)n(C)c(=O)nc1-2	.	.	-3.1%
COc1ccc(/C=C/C(=O)Nc2ccc(-n3nncc3-c3ccc(OC)c(OC)c3)cc2)cc1OC	-14.7%	?	.
O=C(Nc1nnc(C2CC2)o1)c1ccc(S(=O)(=O)N2CCCc3ccccc32)cc1	-4.5%	23.4%	.
CC(=O)Nc1ccc(S(=O)(=O)Nc2cccc(C(=O)NC(C)(C)C)c2)cc1	3.4%	6.2%	.
CN(C)S(=O)(=O)c1ccc(C(=O)Nc2ccc(-n3nncc3-c3ccccc3)cc2)cc1	-0.3%	-15.9%	.
CC(=O)Nc1ccc(S(=O)(=O)N(C)c2ccccc2)cc1	2.8%	-6.9%	.
SMILES	Cruzain Triton	Cruzain noTriton	Papain inh
Nc1ccc(C(=O)N2CCCC2)cc1	-1.4%	3.8%	.
O=C(CNC(=O)C1CCCCC1)OCC(=O)c1ccc(-c2ccccc2)cc1	.	.	-19.0%
Cc1ccc(-c2nn(CC(=O)Nc3ccc4c(c3)nc3n4CCOC3)c(=O)c3ccccc23)cc1	4.6%	6.8%	.
Cc1ccc(C(=O)NCCn2c(N)c(C#N)c3nc4ccccc4nc32)cc1	-6.5%	?	28.2µM*
O=C(Nc1ccccc1)c1ccc(-n2nncc2-c2ccccc2)cc1	.	.	1.5%
C[C@@H](CN(C)C)CN1c2ccccc2CCc2ccccc21	-2.7%	-5.6%	.
COC(=O)C1=CN(C(C)C)C=C(C(=O)OC)C1c1cc(Br)c(OC)c(OC)c1	-12.2%	?	.
O=C(COC(=O)CNS(=O)(=O)c1ccc(F)c(F)c1F)Nc1ccc(OC(F)F)cc1	22.4µM*	?	-5.8%
Cc1ccc(-n2c3nc(=O)n(C)c(=O)c-3cc3ccccc32)c(C)c1	8.2%	-9.7%	.
Cc1ccc(-c2nc3c(cnn3-c3ccccc3)c(=O)n2-c2cccc(Cl)c2)cc1	-8.1%	?	.
Cc1ccc(C(=O)N/N=C/c2ccc(-c3ccccc3[N+](=O)[O-])o2)cn1	-10.4%	0.6%	.
CCOC(=O)C(C(=O)OCC)N(C#N)c1nc(OC)nc(N(C)C)n1	3.55µM*	10µM*	28.2µM*
CN(C)CCCNS(=O)(=O)c1ccc(N2CCC(c3ccc(Cl)cc3)=N2)cc1	31.6µM*	?	28.2µM*
CCc1cc2c(=O)[nH]c(-c3ccncc3)nc2s1	8.91µM*	?	-38.8%
c1ccc(-c2ccc(CN3C[C@@H]4C(c5ccccc5)C5(c6cccnc6)CC4(C5)[C@H]3c3ccccc3)cc2)cc1 (some centres not stated)	-0.2%	-0.6%	.
CCc1c(C)c(C#N)c2nc3ccccc3n2c1Cl	-3.0%	-7.9%	.
COc1ccccc1-n1c(SCC(=O)NC2CCCC2)nc2cccnc21	5.1%	0.7%	.
O=C(/C=C/c1ccc2c(c1)OCO2)Nc1ccc(-n2nncc2-c2ccccc2)cc1	.	.	14.1µM*
N#Cc1nc(Nc2ccc3ccccc3c2)nc(NC2CCCC2)n1	.	.	2µM*
O=C(CNC(=O)C1CCCCC1)OCC(=O)c1ccc([N+](=O)[O-])cc1	.	.	15.8µM*
N#C/C(=C\c1ccc(-c2ccc(Cl)c(C(=O)O)c2)o1)c1nc2ccccc2[nH]1	-2.5%	-5.3%	.
Cc1cc(C)c2cc(C)c3nnc(SCC(=O)NCc4ccc5c(c4)OCO5)n3c2c1	-0.8%	?	.
CCN1CCN(C(=S)Nc2ccc(Cl)c(Cl)c2)CC1	-4.5%	-3.0%	.
COc1ccc(/C=N/NC(=O)CCn2c3ccccc3c3ccccc32)cc1OC	-8.4%	?	.
COc1ccc(-c2c(C)oc3c(CN4CCN(CCO)CC4)c(O)ccc3c2=O)cc1OC	-4.4%	2.6%	.
SMILES	Cruzain Triton	Cruzain noTriton	Papain inh
CCCOc1ccc(CN(C(=O)c2cc(=O)c3ccc(C)cc3o2)C2CCS(=O)(=O)C2)cc1 (configuration not stated)	-5.7%	?	.
Cc1ccc2nc(NC(=O)c3cccs3)sc2c1	0.4%	-8.0%	.
Cn1nc(-c2ccncc2)nc2c(=O)n(C)c(=O)nc1-2	.	.	-6.5%
Cc1cc(O)c(C(C[N+](=O)[O-])c2ccc(Cl)cc2)c(=O)o1 (configuration not stated)	0.4%	-15.1%	.
CC1CCCCN1CC(=O)c1ccc2cc[nH]c2c1 (configuration not stated)	-0.2%	-12.3%	.
CCOC(=O)C(C(=O)OCC)N(C#N)c1nc(SC)nc(N(C)C)n1	2.51µM*	3.16µM*	15.8µM*
CN1CCN(c2ncc3nc(-c4cn(C)c5ccccc45)c(=O)n(C)c3n2)CC1	-0.9%	-14.7%	.
O=C(NCCCO)c1ccc2nc(-c3ccco3)c(-c3ccco3)nc2c1	.	.	28.2µM*
Cc1cc(C)cc(OCC(=O)Nc2ccc(-c3nc4ccccc4o3)cc2)c1	-1.6%	1.2%	.
Cc1ccc(CNC(=O)CN2C(=O)CSc3c2c(C)nn3-c2ccccc2)cc1	-2.7%	-15.0%	.
CC(=O)c1cccc(NC(=O)C2CCN(S(=O)(=O)c3c(C)n[nH]c3C)CC2)c1	7.1%	-2.0%	.
Cc1ccc(N(CC(=O)Nc2ccccc2-c2ccccc2)S(=O)(=O)c2ccccc2)c(C)c1	-5.3%	?	.
COc1ccc2nc(NC(=O)Cc3cccs3)sc2c1	0.3%	-13.2%	.
